ELG1 genotox – inducers of genotoxicity in HEK293T ELG1-luciferase cells; Potency, µM (top dose mostly 46 µM), most hits filed as activators; 1.3% of 330,000 active; AID 504466; HEK293T ELG1-luciferase reporter, luminescence, 16 h; note: nearly all actives have a fitted effect of over 60% in size
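ELG1-luciferase HEK293T cells, 2,000/well; compound pinned in; 16 hr, 37 °C, 5% CO2; ONE-Glo, 30 min RT; luminescence on CCD imager.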
ELG1 repair inh – blocks ELG1-dependent DNA repair in HEK293T cells. Potency, µM (top dose mostly 46.1 µM), actives largely listed as inhibitors. AID 504467. 2.3% of 330,000 active. HEK293T ELG1-luciferase reporter, luminescence, 16 h; DNA damage induced by 5-fluorouridine; note: nearly all actives have a fitted effect of over 55% in size
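Reporter activity after DNA damage by 5-fluorouridine is monitored. Compound-treated cells incubate 16 hr at 37 °C, then ONE-Glo is added for 30 min before luminescence reading.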
Rab9 promoter act – Rab9 promoter activation. Huh7 Rab9 promoter-luciferase reporter, luminescence, 24 h. Potency, µM (top dose mostly 9.22 µM), most hits filed as activators. 2.8% of 320,000 active; note: nearly all actives have a fitted effect of over 60% in size
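Huh7 cells stably carrying Rab9 promoter–luciferase reporter, plated 1500 cells/well, compound added after 2 h and incubated 24 h at 37 °C; luciferase luminescence then read after 10 min with detection reagent.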
FLuc counter – counter-screen for miR-21 project: firefly luciferase inhibitors or activators. P08659. purified FLuc, Km substrates, luminescence inhibition. Potency, µM (doses to about 57.5 µM), most hits filed as inhibitors. 6.9% of 360,000 active. AID 588342; note: nearly all actives have a fitted effect of over 55% in size
Target sequence (P08659 whole entry, looked up): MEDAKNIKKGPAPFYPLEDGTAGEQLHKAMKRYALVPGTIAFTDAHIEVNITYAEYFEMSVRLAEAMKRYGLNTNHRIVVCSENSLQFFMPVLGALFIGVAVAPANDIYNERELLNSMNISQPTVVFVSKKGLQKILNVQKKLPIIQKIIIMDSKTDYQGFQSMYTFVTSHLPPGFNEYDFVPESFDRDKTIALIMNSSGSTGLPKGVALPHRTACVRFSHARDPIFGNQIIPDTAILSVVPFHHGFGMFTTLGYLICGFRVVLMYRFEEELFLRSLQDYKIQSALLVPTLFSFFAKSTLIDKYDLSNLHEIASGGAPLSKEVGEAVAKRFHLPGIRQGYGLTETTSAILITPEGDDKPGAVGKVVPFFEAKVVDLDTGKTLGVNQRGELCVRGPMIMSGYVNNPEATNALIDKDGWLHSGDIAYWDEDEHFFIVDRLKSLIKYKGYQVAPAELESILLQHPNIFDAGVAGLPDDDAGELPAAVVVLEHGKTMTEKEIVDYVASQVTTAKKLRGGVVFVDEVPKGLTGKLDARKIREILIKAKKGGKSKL
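Purified P. pyralis luciferase, 10 nM final, with Km-level 10 uM D-luciferin and 10 uM ATP in 50 mM Tris acetate pH 7.5, 10 mM Mg acetate, 0.01% Tween-20, 0.05% BSA; 6-point qHTS titration about 60 µM downward; luminescence read.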
SMN2 splice up – increases expression of the SMN2 splice variant. HEK293 SMN2-luciferase splicing reporter, luminescence, 30-36 h. Potency, µM (top dose mostly 46.1 µM), most hits filed as activators. 2.8% of 210,000 active; note: nearly all actives have a fitted effect of over 55% in size
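HEK293 cells carry an SMN2 minigene-luciferase reporter in which exon 7 inclusion puts luciferase in frame. Cells were seeded at 2000 cells/well, attached for 10-12 hours, then exposed to compounds for 30-36 hours at 37C before ONE-Glo luminescence.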
NPC1 prom act – NPC1 promoter activation; 2.4% of 320,000 active; Potency, µM (highest dose often 9.22 µM), actives largely listed as activators; AID 485313; Huh7 NPC1 promoter luciferase reporter, 24 h; note: nearly all actives have a fitted effect of over 60% in size
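In 1536-well qHTS, Huh7 cells harboring an NPC1 promoter–luciferase construct received compound for 24 h; activation was quantified by luminescence following luciferase reagent addition.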
ELG1 FLuc counter – luciferase inhibition in cell-free luciferin readout for ELG1 hits; shares compounds with ELG1 repair inh; cell-free firefly luciferase luminescence counter-screen, ViewLux; Potency, µM (series often up to 46.1 µM), most hits filed as inhibitors; 3% of 350 active
ELG1-Luc inh – human ELG1 repair inhibition, luciferase-tagged ELG1 confirmation; shares compounds with ELG1 repair inh; 68% of 670 active; AID 624248; HEK293T ELG1-luciferase levels, luminescence; cells co-treated with 5-fluorouridine; Potency, µM (top dose mostly 46.1 µM), actives largely listed as inhibitors; note: nearly all actives have a fitted effect of over 55% in size
ELG1-Luc MMS – inhibits ELG1-dependent repair under MMS stimulation in HEK293T cells | Potency, µM (doses to about 46.1 µM), most hits filed as inhibitors | 53% of 670 active | HEK293T luciferase-tagged ELG1 level, MMS stimulated | shares compounds with ELG1 repair inh | AID 624249; note: nearly all actives have a fitted effect of over 60% in size
ELG1 5FU viab – confirmation of ELG1 repair inhibitors: viability with 5FU. shares compounds with ELG1 repair inh. cell viability with 5-FU, ELG1-dependent repair. Potency, µM (top dose mostly 46.1 µM), usual class: cytotoxic. 670 tested, under 10 active. AID 624250;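 note: ELG1-luc HEK293T cells cotreated with 5-fluorouridine at 10 µM final; viability measured 16 h after compound addition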
ELG1 MMS viab – confirmation of ELG1 repair inhibitors: viability with MMS | AID 624251 | 33% of 670 active | Potency, µM (highest dose often 46.1 µM), hits mostly cytotoxic | shares compounds with ELG1 repair inh | Cell viability with MMS, ELG1-dependent DNA repair;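 note: ELG1-luc HEK293T cells co-treated with 10 µM MMS; viability read 16 h after compound addition; nearly all actives have a fitted effect of over 60% in size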
ELG1 unstim viab – unstimulated viability counter-screen for ELG1 repair hits; shares compounds with ELG1 repair inh; Potency, µM (highest dose often 45.9 µM), actives largely listed as cytotoxic; cell viability counter-screen, unstimulated, luminescence; 8% of 900 active;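 note: compound exposure lasted 16 hours before reading; nearly all actives have a fitted effect of over 55% in size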
FLuc biochem – inhibits purified firefly luciferase, counter-screen for ELG1 hits; 10% of 350 active; purified firefly luciferase, luminescence counter-screen; Potency, µM (series often up to 57.5 µM), usual class: inhibitors; AID 624253; shares compounds with ELG1 repair inh
Hits are given with their value. Shown are actives, neighbours in structure and some others; about 9.2% of the full set was active somewhere. Calls come from the whole dose curve; as a rule, active = well fitted curve in the direction sought with a large enough effect; inconclusive = small, poorly fitted or top-dose-only effect, or another doubt; inactive = no such curve, though single readings can be large; an effect the other way counts as inactive or inconclusive.

Cc1cccc(-n2c(N)c(-c3nc4ccccc4n3C)c3nc4ccccc4nc32)c1 was read as ELG1 genotox inactive, ELG1 repair inh 1.8µM, Rab9 promoter act inactive, FLuc counter inactive, SMN2 splice up inactive, NPC1 prom act inactive, ELG1-Luc inh 2.2µM, ELG1-Luc MMS inactive, ELG1 5FU viab inconclusive, ELG1 MMS viab inactive and ELG1 unstim viab inconclusive.
NC(=O)c1ccsc1NC(=O)COC(=O)Cc1cccc2ccccc12 was read as ELG1 genotox inactive, ELG1 repair inh 1.6µM, Rab9 promoter act inactive, FLuc counter inconclusive, SMN2 splice up inactive, NPC1 prom act inactive, ELG1-Luc inh inconclusive, ELG1-Luc MMS 0.63µM, ELG1 5FU viab inactive, ELG1 MMS viab 1.3µM and ELG1 unstim viab inconclusive.
Screening COc1ccc(N(C)S(=O)(=O)c2cccc(C(=O)Nc3nc(C)cs3)c2)cc1 returned ELG1 genotox inactive, ELG1 repair inh inconclusive, Rab9 promoter act inactive, FLuc counter inactive and NPC1 prom act inactive.
`Cc1ccc(-n2nc(CN3CCOCC3)c(-c3ccccc3)c2N)cc1Cl` gave ELG1 genotox inactive, ELG1 repair inh 1.6µM, Rab9 promoter act inactive, FLuc counter inactive, SMN2 splice up inactive, NPC1 prom act inactive, ELG1-Luc inh 1.4µM, ELG1-Luc MMS 18µM, ELG1 5FU viab inconclusive, ELG1 MMS viab 25µM and ELG1 unstim viab inactive.
CC1CN(S(=O)(=O)c2ccc(C(=O)NCCCn3ccnc3)cc2)CC(C)O1 (configuration not stated) was read as ELG1 genotox inactive, ELG1 repair inh 0.73µM, Rab9 promoter act inactive, FLuc counter inactive, SMN2 splice up inactive, NPC1 prom act inactive, ELG1 FLuc counter inconclusive, ELG1-Luc inh inactive, ELG1-Luc MMS 0.028µM, ELG1 5FU viab inactive, ELG1 MMS viab 0.032µM, ELG1 unstim viab inconclusive and FLuc biochem inactive.
For CC(=O)N/C(=C\c1ccc(Br)s1)C(=O)O the results were ELG1 genotox inactive, ELG1 repair inh inactive, Rab9 promoter act inactive, FLuc counter inactive, SMN2 splice up inactive and NPC1 prom act inactive.
CC(=O)N1CCN(CC(=O)Nc2ccccc2C(=O)Nc2ccccc2)CC1 was read as ELG1 genotox inactive, ELG1 repair inh inconclusive, ELG1-Luc inh 3.5µM, ELG1-Luc MMS inactive, ELG1 5FU viab inconclusive, ELG1 MMS viab inactive and ELG1 unstim viab inactive.
Screening Cc1ccc(CNC(=O)c2ccc(N3CCC4(CC3)CC(c3ccccc3)=NO4)c(NC(=O)c3ccco3)c2)cc1 returned ELG1 genotox inactive, ELG1 repair inh 1.2µM, Rab9 promoter act inactive, FLuc counter inactive, NPC1 prom act inactive, ELG1-Luc inh inconclusive, ELG1-Luc MMS inconclusive, ELG1 5FU viab inconclusive, ELG1 MMS viab inconclusive and ELG1 unstim viab inactive.
O=C1COc2ccc(C(=O)COC(=O)/C=C/c3cccc(F)c3)cc2N1 was read as ELG1 genotox inactive, ELG1 repair inh 1.8µM, Rab9 promoter act inactive, FLuc counter inactive, NPC1 prom act inactive, ELG1-Luc inh 5µM, ELG1-Luc MMS inactive, ELG1 5FU viab inactive, ELG1 MMS viab inactive and ELG1 unstim viab inactive.
`O=C(/C=C1\NC2(CCCC2)Cc2ccccc21)C(=O)N/N=C/c1ccccc1O` gave ELG1 genotox inactive, ELG1 repair inh 2.3µM, Rab9 promoter act inactive, FLuc counter inactive, SMN2 splice up inactive, NPC1 prom act inactive, ELG1-Luc inh inconclusive, ELG1-Luc MMS 8.9µM, ELG1 5FU viab inactive, ELG1 MMS viab inconclusive and ELG1 unstim viab inactive.
For Cc1cc(OCC(=O)Nc2ccccc2C(N)=O)c2c(C)cc(=O)oc2c1 the results were ELG1 genotox inactive, ELG1 repair inh 3.7µM, Rab9 promoter act inactive, FLuc counter inactive, NPC1 prom act inactive, ELG1-Luc inh 13µM, ELG1-Luc MMS inactive, ELG1 5FU viab inconclusive, ELG1 MMS viab inconclusive and ELG1 unstim viab inactive.
`CCCNC(=O)c1ccc(N2CCC3(CC2)CC(c2ccccc2)=NO3)c(NC(=O)c2cccc(OC)c2)c1` gave ELG1 genotox inactive, ELG1 repair inh 4.6µM, Rab9 promoter act inactive, FLuc counter inactive, NPC1 prom act inactive, ELG1-Luc inh 5µM, ELG1-Luc MMS inconclusive, ELG1 5FU viab inconclusive, ELG1 MMS viab inactive and ELG1 unstim viab inconclusive.
COc1ccc([C@H]2Cc3cc(O)cc(O)c3C(=O)O2)cc1O was read as ELG1 genotox 5.2µM, ELG1 repair inh inconclusive and ELG1 unstim viab inactive.
Nc1ccc(Br)c2cccnc12 was read as ELG1 genotox inactive, ELG1 repair inh inactive, Rab9 promoter act inactive, FLuc counter inactive and NPC1 prom act inactive.
For Nc1nc(N(Cc2ccccc2)Cc2ccccc2)nc(C(F)(F)F)n1 the results were ELG1 genotox inactive, ELG1 repair inh inactive, Rab9 promoter act inactive, FLuc counter inactive and NPC1 prom act inactive.
Screening COc1ccc(C(C)=O)cc1COC(=O)Cc1cc(OC)c(OC)c(OC)c1 returned ELG1 genotox inactive, ELG1 repair inh inactive, Rab9 promoter act inactive, FLuc counter inactive and NPC1 prom act inactive.
Cc1cc(C)c(NC(=O)Nc2ccc3snnc3c2)c(C)c1 was read as FLuc counter inactive and SMN2 splice up inactive.
